Only a selection was taken, and hits are over-represented in it overall.
mIDH1 inhibitor: qHTS for Inhibitors of mutant isocitrate dehydrogenase 1 (IDH1): qHTS | Isocitrate dehydrogenase [NADP] cytoplasmic (Homo sapiens), O75874 | IDH1-R132H enzyme, NADPH consumption, diaphorase/resazurin fluorescence | Potency, µM (doses to about 76.6 µM), usual class: inhibitors | 0.093% of 390,000 active | AID 602179, 2012; also: nearly all actives have a fitted effect of over 65% in size
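IDH1-R132H (0.5 ug/mL dispensed) in pH 7.5 Tris buffer was preincubated 30 min with compound, then given a substrate mix of 0.016 mM NADPH and 2 mM alpha-KG for 80 min at room temperature; remaining NADPH was read by diaphorase/resazurin fluorescence.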
Mito fusion yeast: qHTS Assay for Small Molecule Inhibitors of Mitochondrial Division or Activators of Mitochondrial Fusion | Potency, µM (highest dose often 46.1 µM), actives largely listed as activators | S. cerevisiae fusion-defective mutant growth rescue, CellTiterGlo 48 h | 0.23% of 320,000 active; also: nearly all actives have a fitted effect of over 45% in size
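Luminescent cell viability in 1536-well qHTS format served as the measure of rescued growth in ts fusion-mutant S. cerevisiae cultured on non-fermentable YPEG for 48 hours at 37C.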
ClpP mod: qHTS Assay for Activators of ClpP | purified B. subtilis ClpP, FRET peptide cleavage, 20 min | Potency, µM (series often up to 57.5 µM) | 1.9% of 340,000 active; active = well fitted falling curve with a large enough effect; inconclusive = small, poorly fitted or top-dose-only effect; inactive = no such curve, though single readings can be large or run the other way; also: the source files actives as falling curves though it sought activators and does not explain the sign; nearly all actives have a fitted effect of over 65% in size
Target sequence (P80244 whole entry, looked up): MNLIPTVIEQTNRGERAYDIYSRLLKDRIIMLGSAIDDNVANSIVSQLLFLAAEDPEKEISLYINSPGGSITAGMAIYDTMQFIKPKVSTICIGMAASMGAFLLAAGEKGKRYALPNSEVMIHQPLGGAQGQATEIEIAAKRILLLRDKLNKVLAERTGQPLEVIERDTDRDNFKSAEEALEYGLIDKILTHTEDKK
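Purified B. subtilis ClpP, 10 microg/mL final in Tris/HCl pH8 with KCl, BSA, glycerol and Tween-20, cleaved an Abz/nitrotyrosine-quenched decapeptide. Fluorescence (ex 320, em 430) was read at 0 and 20 min at room temperature. Delta was normalized to 5.8 microM ADEP and DMSO/no-enzyme controls.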
RGS4 inhibitor: Inhibitors of Regulator of G Protein Signaling (RGS) 4: qHTS; Potency, µM (highest dose often 114 µM), most hits filed as inhibitors; Transcreener GDP fluorescence polarization, RGS4-accelerated GTP hydrolysis; 0.039% of 390,000 active; AID 504845, 2011; Regulator of G-protein signaling 4 (Homo sapiens), P49798; also: nearly all actives have a fitted effect of over 75% in size
Target sequence (P49798 whole entry, looked up): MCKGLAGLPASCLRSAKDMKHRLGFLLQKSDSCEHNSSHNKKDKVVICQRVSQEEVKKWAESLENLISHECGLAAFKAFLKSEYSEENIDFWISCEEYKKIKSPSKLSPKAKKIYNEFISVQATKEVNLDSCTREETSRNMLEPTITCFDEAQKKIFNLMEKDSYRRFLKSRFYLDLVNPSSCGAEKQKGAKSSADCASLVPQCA
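MLSMR compounds (23 nl, pin-transferred) preincubated 10 min at room temperature with a 500nM (2x) first reagent, then RGS4 at 900nM (2x) plus Transcreener GDP mix added; fluorescence polarization (620/688 nm) read before and after 90 min at 30 °C.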
S-ASM inh: Inhibitors of Secretory Acid Sphingomyelinase (S-ASM): qHTS; Sphingomyelin phosphodiesterase (Homo sapiens), P17405; Potency, µM (top dose mostly 57.5 µM), usual class: inhibitors; 0.006% of 340,000 active; placental ASM, HMU-PC fluorogenic substrate, 60 min; AID 504937, 2011
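Fluorescence read-out (Ex 386 nm, Em 447 nm) after stopping the reaction at pH 10. Enzyme: ASM from human placenta; substrate HMU-PC0, 9 uM final; 60 min, 37 °C. Compound preincubation 10 min, ambient temperature.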
LDHA inh: qHTS assay for inhibitors of human lactate dehydrogenase; AID 1347041, 2019; 0.15% of 480,000 active; activity change, % (values are at about 110 or 230 µM); L-lactate dehydrogenase A chain (Homo sapiens), P00338; purified LDHA, NADH/diaphorase-resazurin fluorescence; stronger effect = lower value; in the data active = activity change below about -30%; inconclusive = mostly about -25% to -30%
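Human LDH5 (2 nM) was incubated with 0.06 mM NADH and 0.2 mM pyruvate for 5 min at room temperature in Tris pH 7.4. Remaining NADH was coupled through diaphorase/resazurin, and resorufin fluorescence was read at 0 and 20 min.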
Hits are given with their value; i = inactive; ? = inconclusive; nt = no result given. Unless noted, calls follow the shape of the dose curve; as a rule, active = well fitted curve in the direction sought with a large enough effect; inconclusive = small, poorly fitted or top-dose-only effect, or another doubt; inactive = no such curve, though single readings can be large; an effect the other way counts as inactive or inconclusive.

SMILES | mIDH1 inhibitor | Mito fusion yeast | ClpP mod | RGS4 inhibitor | S-ASM inh | LDHA inh
N#CC1=C(N)NC(SCc2ccc(Br)cc2)=C(C#N)C12CCCCC2 | i | i | i | i | i | i
Cc1ccc(C=Nc2ccccc2C(=O)Nc2ccccc2)cc1 | i | i | 28.2µM | i | i | i
CN1CCN(C(=O)Cn2c(-c3cccs3)cc3cc(Cl)ccc32)CC1 | i | nt | 32µM | i | nt | i
CCN(CC)S(=O)(=O)N1CCCC(c2nc3ccccc3o2)C1 (stereo not given) | nt | nt | nt | nt | nt | i
O=C(Nc1ccc(OCC(=O)N2CCOCC2)cc1)Nc1cccc(Cl)c1 | i | i | 11µM | i | i | i
O=C1C(Nc2ccccc2)=C(N2CCCCC2)C(=O)c2ccccc21 | i | i | i | i | i | i
O=C(CC1CCCO1)NC(c1cccs1)C1CCCC1 (stereo not given) | nt | nt | nt | nt | nt | i
CN(CC(=O)N1CCN(c2ccccn2)CC1)S(=O)(=O)c1ccccc1 | i | i | 31.6µM | i | i | i
COc1ccc(-c2oc3ccc(-c4cc(OC)c(OC)c(OC)c4)cc3c2-c2ccc(OC)cc2)cc1 | i | nt | i | i | i | i
O=C(NCC1OCCc2ccccc21)c1cccc(Br)c1 (stereo not given) | nt | nt | nt | nt | nt | -42
O=C(Cc1ccc(-c2ccccc2)cc1)NCCc1c[nH]c2ccccc12 | nt | nt | nt | nt | nt | i
O=C(NNc1cccc(Cl)c1)c1cccnc1Cl | i | 22µM | i | i | i | i
O=C(Nc1ccc(CN2CCOCC2)cc1)c1ccc(-c2cc(Cl)ccc2Cl)o1 | i | 10µM | ? | i | ? | i
O=C(Nc1ccc(Cl)cc1)C1CCN(c2cnc3ccccc3n2)CC1 | nt | nt | nt | nt | nt | i
Cc1nc2c(C(=O)NCCc3ccccc3)c[nH]n2c(=O)c1Cl | i | i | ? | i | i | i
CC(=O)NCCNS(=O)(=O)CCC(=O)O | nt | nt | nt | nt | nt | i
O=C(CSc1nccc(C(F)(F)F)n1)c1ccccc1 | nt | nt | nt | nt | nt | i
O=C(O)CC12CC3CC(Br)(C1)CC(CC(=O)O)(C3)C2 | nt | nt | nt | nt | nt | i
NS(=O)(=O)c1ccc(NC(=S)Nc2ccc(S(=O)(=O)N3CCCC3)cc2)cc1 | i | i | nt | i | i | i
Clc1ccc(CO/N=C/c2c(-c3ccccc3)nc3n2CCS3)c(Cl)c1 | i | i | 35.5µM | i | i | i
Cc1cc(/C=C(/C#N)c2ccc(C(F)(F)F)cn2)cc(C)c1OCc1ccccn1 | nt | nt | nt | nt | nt | i
Nc1nnc(-c2ccncc2)s1 | i | i | ? | i | i | i
O=C(O)CCN1C(=O)c2ccc(NC(=O)c3cccs3)cc2C1=O | i | i | 32µM | i | i | i
Cc1ccc(S(=O)(=O)N2CCN(c3nc(C(C)C)c4c(c3C#N)CC(C)(C)OC4)CC2)cc1 | i | i | 14µM | i | i | i
COC(=O)c1ccc(COC(=O)CCc2nc3ccccc3[nH]c2=O)cc1 | nt | nt | nt | nt | nt | i
SMILES | mIDH1 inhibitor | Mito fusion yeast | ClpP mod | RGS4 inhibitor | S-ASM inh | LDHA inh
CCc1ccccc1NC(=O)CNC(=O)NNC(=O)C(C)Nc1nc2ccccc2s1 (stereo not given) | nt | nt | nt | nt | nt | i
Cc1ccc(C(O)CNC(=O)Nc2ccccc2)cc1 (stereo not given) | nt | nt | nt | nt | nt | i
CCOc1ccc(NC(=O)CSc2nnc(-c3ccccc3Cl)n2Cc2ccco2)cc1 | i | i | 18µM | i | i | i
Cc1cccc(C(=O)N2CCC(c3nc(C4CC4)n[nH]3)CC2)c1C | nt | nt | nt | nt | nt | i
CCC(=O)N(C)CCCNC(=O)c1nc2ccccc2c(=O)[nH]1 | nt | nt | nt | nt | nt | i
COc1ccc(S(=O)(=O)N2CCCC2)cc1C(=O)N1CCCCC1 | i | i | i | i | i | i
O=S(=O)(NC(=NC1CCCCC1)c1ccccc1F)c1ccccc1 | i | 0.63µM | nt | i | i | i

Screening results as filed in PubChem.
